# Screen size: about 360,000 compounds; about 25,000 (6.9%) were called active. About 9% were inconclusive and are not listed. Calls follow the shape of the dose curve; as a rule, active = well fitted inhibition curve with a large enough effect; inconclusive = small, poorly fitted or top-dose-only effect; inactive = flat fitted curve, though single readings scatter. The list comes from a sample in which actives are over-represented; it also holds similar structures and randomly drawn compounds. Entries that show only a call come without a potency.
# Biological target: Luciferin 4-monooxygenase (Photinus pyralis) (UniProt P08659)
# Sequence (P08659 whole entry, looked up): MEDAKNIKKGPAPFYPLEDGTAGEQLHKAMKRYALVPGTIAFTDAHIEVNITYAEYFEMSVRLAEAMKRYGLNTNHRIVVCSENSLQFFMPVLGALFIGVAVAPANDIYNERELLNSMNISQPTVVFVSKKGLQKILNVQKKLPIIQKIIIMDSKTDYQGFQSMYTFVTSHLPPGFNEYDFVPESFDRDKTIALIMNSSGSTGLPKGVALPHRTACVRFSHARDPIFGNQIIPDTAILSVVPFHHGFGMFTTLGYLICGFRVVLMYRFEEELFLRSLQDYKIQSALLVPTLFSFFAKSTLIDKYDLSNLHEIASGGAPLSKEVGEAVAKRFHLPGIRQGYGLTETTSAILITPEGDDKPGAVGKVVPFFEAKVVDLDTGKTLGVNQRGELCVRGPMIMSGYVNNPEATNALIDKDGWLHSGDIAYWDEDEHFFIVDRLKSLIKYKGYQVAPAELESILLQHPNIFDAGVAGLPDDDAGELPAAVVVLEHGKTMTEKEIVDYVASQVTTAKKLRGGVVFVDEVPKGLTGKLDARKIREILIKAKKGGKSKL
# Assay: qHTS profiling assay for firefly luciferase inhibitor/activator using purifed enzyme and Km concentrations of substrates (counterscreen for miR-21 project); also: nearly all actives have a fitted effect of over 55% in size
# Settings: purified FLuc, luminescence inhibition; series mostly up to 57.5 µM
# In short: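 Purified P. pyralis luciferase (10nM final) with 10uM D-luciferin and 10uM ATP (Km levels) in 50mM Tris acetate pH 7.5, 10mM Mg acetate, 0.01% Tween-20, 0.05% BSA; qHTS 6-point titration, ~60 µM downward; luminescence read.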
# Potency is read from the fitted curve at half-maximal effect.
row,SMILES,Potency
1,COC(=O)c1ccccc1NC(=O)Cn1c(=O)cc(C)c2c(C)nn(-c3cccc(Cl)c3C)c21,inactive
2,Cc1ccc2oc(=O)c3cnn(CC(=O)N4CCN(c5cccc(Cl)c5)CC4)c3c2c1,inactive
3,O=C(Cn1c(-c2cncs2)nc2ccccc21)NC1CCCC1,inactive
4,CCCc1c(C(=O)O)cnn1-c1ccc(Cl)cc1,inactive
5,CS(=O)(=O)c1ccccc1C(=O)Nc1ccc2sccc2c1,inactive
6,O=C(CN1CCN(c2ccccn2)CC1)NC1CCCCC1,inactive
7,CN1c2ccc(Cl)cc2-c2nc(SCC(=O)Nc3cc(F)ccc3F)ncc2S1(=O)=O,inactive
8,CCCn1c(C(O)c2ccc(OCC)cc2)nc2ccccc21 (stereo unspecified),inactive
9,CCS(=O)(=O)N1Cc2ccccc2CC1C(=O)Nc1nc2ccc(F)cc2s1 (stereo unspecified),15.1 µM (active)
10,CC(=O)c1ccc(S(=O)(=O)Nc2ccc(-c3ccc4nncn4n3)cc2)cc1,inactive
11,Cc1cccc(OCCNC(=O)CSc2ccc(C(F)(F)F)cc2[N+](=O)[O-])c1,inactive
12,O=C1NC(c2ccncc2)Nc2sc3c(c21)CCCC3 (stereo unspecified),21.3 µM (active)
13,COc1ccc(NC(=O)CSc2nc(NS(=O)(=O)c3ccc(C)cc3)cc(=O)[nH]2)cc1,inactive
14,COc1cccc(/C=C/C(=O)Nc2ccc3c(c2)OCCO3)c1,0.757 µM (active)
15,Cc1cccc(NC(=O)N2CCC(CN3CCc4ccccc4C3)CC2)c1C,inactive
16,O=c1c2c(nc3cc(-c4cccc(Cl)c4)[nH]n13)CCCC2,0.478 µM (active)
17,Cc1cc(/C=C2/C(=N)N3C(=NC2=O)SN=C3S(C)(=O)=O)c(C)n1-c1ccccc1,0.536 µM (active)
18,Cc1ccc(CSc2nc3ccsc3c(=O)n2CCC(C)C)cc1,inactive
19,O=C(/C=C/c1cnc2ccccc2n1)NC1CCCCCC1,13.5 µM (active)
20,O=C(COC(=O)CCc1nc2ccccc2c(=O)[nH]1)Nc1ccc(N2CCOCC2)cc1,inactive
21,NS(=O)(=O)c1ccc(CCNS(=O)(=O)c2cccc3cccnc23)cc1,inactive
22,CC1CN(C(=O)N2CCC(C(=O)NCc3cccs3)CC2)c2ccccc2O1 (stereo unspecified),1.9 µM (active)

row,SMILES,Potency
1,Oc1ccc(-c2nncn2-c2ccccc2)cc1,inactive
2,Cc1cc2c(C)nc(N/N=C/c3ccccc3)nc2o1,9.53 µM (active)
3,Cc1nc(-c2ccc([N+](=O)[O-])cc2)c(-c2ccccc2)o1,inactive
4,Cc1nn(Cc2ccccc2)c(C)c1C(=O)N1CCN(CC(=O)Nc2ccccc2Cl)CC1,inactive
5,COc1cccc(C(=O)Nc2nnc(S(=O)(=O)N(C)c3ccccc3)s2)c1,inactive
6,COc1ccccc1N=C1SC(C)CN1C(=O)C1CCC1 (stereo unspecified),inactive
7,CCc1ccc(CNC(=O)c2cc3c(=O)n(CC)c4ccccc4c3s2)cc1,inactive
8,CCOC(=O)N1CCN(Cc2nnc(-c3ccccc3Cl)o2)CC1,inactive
9,CC1(C)Cc2ccccc2/C(=C/C(=O)c2ccccc2)N1,inactive
10,CCc1ccccc1NC1c2ccccc2C(=O)N1c1cccnc1 (stereo unspecified),inactive
11,COc1ccc(OCC(=O)Nc2ccc(NC(=O)c3ccco3)c(C)c2)cc1,inactive
12,CN(C(=O)CSc1nc(C2CC2)nc2ccccc12)c1nc(-c2ccccc2)cs1,inactive
13,COc1cc(Cl)ccc1OCc1cc(C(=O)N(C)CCc2c(C)n[nH]c2C)no1,inactive
14,CC(C)OC(=O)CN1C(=O)C(=O)c2ccccc21,inactive
15,COc1cccc(CNC(=O)C(=O)NCC(c2cccs2)S(=O)(=O)c2ccccc2)c1 (stereo unspecified),inactive
16,Cc1cc(=O)n(CC(=O)Nc2cccc([N+](=O)[O-])c2)c(-n2nc(C)cc2C)n1,inactive
17,Cc1ccc(CSc2oc(-c3cccs3)nc2S(=O)(=O)c2ccc(C)cc2)cc1,inactive
18,Cc1ccc(-n2cnc3cc(C(=O)NCCC4=CCCCC4)ccc32)cc1Cl,inactive
19,CCOc1cccc2c1OC1(CCCCC1)N1N=C(c3cccnc3)CC21 (stereo unspecified),19 µM (active)
20,CC(C)OCCCNC(=O)c1cc(Sc2ccc(F)cc2)nc2ccccc12,inactive
21,COc1cc(NC(=O)CCn2nc(C)cc2C)cc(OC)c1OC,inactive
22,CCC(C(=O)Nc1ccc2c(c1)OCCO2)c1ccccc1 (stereo unspecified),inactive

row,SMILES,Potency
1,COc1ccc(N2C(=O)CS(=O)(=O)C23C(=O)N(Cc2ccc(C)cc2)c2ccccc23)cc1Cl (stereo unspecified),inactive
2,COc1ccc(C(=O)NCc2nnc(SCCOc3ccccc3)n2C)cc1,inactive
3,CCOc1ccc(NC(=O)c2ccccc2NS(C)(=O)=O)cc1,10.7 µM (active)
4,CCc1ccc(S(=O)(=O)n2ccnc2)cc1,inactive
5,COc1ccc(NC(=S)SC)cc1OC,inactive
6,COc1ccc(C(C)NC(=O)C23CC4CC(CC(C4)C2)C3)cc1 (stereo unspecified),inactive
7,Cc1occc1C(=O)NNC(=S)NCC(C)C,inactive
8,COc1ccccc1-n1c(-c2ccc(C)cc2)cn2c3c(=O)n(C)c(=O)n(C)c3nc12,inactive
9,CCC(=O)Nc1ccc2c(c1)nc(CCN1CCN(c3ccccn3)CC1)n2C,inactive
10,COc1ccccc1NC(=O)c1oc2ccccc2c1NC(=O)COc1ccccc1OC,inactive
11,CCOC(=O)C(Cc1ccccc1)NC(=O)CCc1c(C)nc2c(c(C)nn2-c2ccc(C)c(C)c2)c1C (stereo unspecified),inactive
12,CCc1ccc(NC(=O)C(=O)NNC(=O)c2cccs2)cc1,16.9 µM (active)
13,COC(=O)c1ccc(C2C3=C(Nc4nnnn42)c2ccccc2OC3)cc1 (stereo unspecified),6.01 µM (active)
14,O=C(NCCc1ccc(Cl)cc1)c1ccc2nc(CCc3ccccc3)oc2c1,inactive
15,O=C(NCCc1ccccn1)c1cccnc1Oc1ccc(Cl)cc1,inactive
16,COCCCNC(=S)N(CCN(C)C)Cc1cc2cc3c(cc2[nH]c1=O)OCCO3,inactive
17,COc1ccccc1CNS(=O)(=O)c1cc(C(=O)NCc2ccccn2)c(Cl)cc1Cl,inactive
18,Cc1cc(=O)oc(C)c1C(=O)Nc1cnc2ccccc2c1,inactive
19,Nc1c(NCCc2ccccc2)c2ccccc2oc1=O,inactive
20,Cc1ccc(C(=O)O/N=C(\N)c2ccccn2)cc1Cl,0.169 µM (active)
21,CN1OC(COC(=O)c2ccc(Cl)cc2)CC1c1ccccc1 (stereo unspecified),19 µM (active)
22,CCc1ccc(NC(=O)COC(=O)c2cccs2)cc1,6.75 µM (active)
